# Compound activity: PubChem BioAssay, National Center for Advancing Translational Sciences (NCATS)
# Sampled rows, rich in hits. Any-hit rate of the full collection: about 19%.
# HT1080 IDH1KD tx: kills HT-1080 cells with IDH1 knockdown. 360,000 tested, 2% active. AID 686971. HT-1080 IDH1 knockdown viability, ATP luminescence, 48 h. Potency, µM (series often up to 46.1 µM), hits mostly cytotoxic
#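 Cytotoxicity counter-line: IDH1KD HT-1080, 48 h, CellTiter-Glo. Curves classed by r2, magnitude and activity.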
# TDP1 cell noCPT: qHTS for Inhibitors of human tyrosyl-DNA phosphodiesterase 1 (TDP1): qHTS in cells in absence of CPT; DT40 Tdp1-/- hTDP1 cells, no CPT, ATP luminescence, 48 h; Potency, µM (highest dose often 46.2 µM), usual class: inhibitors; 420,000 tested, 15% active; also: nearly all actives have a fitted effect of over 55% in size
#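 Growth kinetics read by CellTiter-Glo luminescence after ≥48 hr at 37 °C. Cells: DT40 Tdp1-/- stably carrying human TDP1, 400 per well, compound exposure in the absence of CPT (DMSO vehicle).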
# IL1B secr inh: inhibitors of inflammasome signaling (IL-1 beta secretion) | THP-1 LPS/ATP IL-1B secretion, AlphaLISA, 16 h; stronger effect = lower value | activity change, % at 57.5 µM | 360,000 tested, 4.7% active; in the data active = activity change below about -50%; inconclusive = mostly about -30% to -49%
#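 Secreted IL-1B measured by AlphaLISA bead assay after 16 h compound exposure of THP-1 cells; compounds (final up to 57.5 uM) added 1 h before LPS (250 ng/mL) and ATP (1.25 mM) stimulation; lower signal means less secretion.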
# HT1080-NT tox: kills 2HG-producing HT-1080-NT fibrosarcoma cells. 360,000 tested, 1.6% active. Potency, µM (highest dose often 46.1 µM), hits mostly cytotoxic. HT-1080-NT fibrosarcoma viability, CellTiter-Glo ATP luminescence, 48 h;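 also: NT is the 2HG producing partner of a matched IDH1 knockdown line; nearly all actives have a fitted effect of over 55% in size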
#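 HT-1080-NT; 750 cells/well; 5% FBS RPMI; 48 h compound, 37 degrees C; CellTiter-Glo luminescence; curve fitting and curve-class assignment.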
# DT40 TDP1 CPT: DT40-hTDP1 cell growth loss with CPT; chicken DT40 Tdp1-/-;hTDP1 cells + 20 nM CPT, ATP luminescence, 48 h; Potency, µM (series often up to 46.2 µM), usual class: inhibitors; 420,000 tested, 12% active; AID 686979; also: nearly all actives have a fitted effect of over 55% in size
#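 Chicken DT40 Tdp1-/- cells complemented with human TDP1, 400 cells/well, exposed to compounds plus 20 nM camptothecin for at least 48 h at 37 C; viability read as ATP content by CellTiter-Glo luminescence.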
# A number is an active result; - = inactive; ? = inconclusive; . = no result shown; ! = a repeat was not active. Unless noted, calls follow the shape of the dose curve; as a rule, active = well fitted curve in the direction sought with a large enough effect; inconclusive = small, poorly fitted or top-dose-only effect, or another doubt; inactive = no such curve, though single readings can be large; an effect the other way counts as inactive or inconclusive.
SMILES,HT1080 IDH1KD tx,TDP1 cell noCPT,IL1B secr inh,HT1080-NT tox,DT40 TDP1 CPT
O=C(NCCN1CCC(n2c(=O)[nH]c3ccccc32)CC1)c1ccc2ccccc2c1,?,?,.,-,23.1µM
COC(=O)C1=C(c2ccc(-c3ccccc3)c(F)c2)C[C@@H]2CC[C@H]1N2C(=O)N1CCCCC1,20.6µM,1.3µM,-,?,2.31µM
CNCC[C@H](Oc1cccc2ccccc12)c1cccs1,?,23.1µM,?,?,16.4µM
O=C(N=Nc1c(O)[nH]c(=O)[nH]c1=O)C1COc2cc3ccccc3cc2O1 (stereo not drawn),-,?,-,-,18µM
CN(C)S(=O)(=O)c1cc(NC(=O)COC(=O)Cc2ccccc2)ccc1Cl,-,18.4µM,-,-,?
COc1nc(NCC2CCCO2)nc(N2CC3CC(C2)c2cccc(=O)n2C3)n1 (stereo not drawn),-,-,-,-,-
CC(=O)c1ccc2c(c1)C1C(Cl)C(Sc3ccccc3[N+](=O)[O-])CC1C(c1ccccc1)N2 (stereo not drawn),-,14.6µM,-,-,11.6µM
O=C(Nc1ccccc1)N1CCCC2(CCN(C(=O)Oc3ccccc3)CC2)C1,.,?,.,.,-
CC(=Nc1ccc2c(c1)CCC2)c1c(O)n(C)c(=O)n(C)c1=O,-,-,-,-,-
COc1ccccc1CC(=O)Nc1ccc2c(c1)OC1(CCCC1)O2,-,?,-73.6,-,?
C[C@H]1O[C@@H](O[C@H]2[C@@H](O)C[C@H](O[C@H]3[C@@H](O)C[C@H](O[C@H]4CC[C@]5(C)C6CC[C@]7(C)[C@@H](C8=CC(=O)OC8)CC[C@]7(O)C6CC[C@@H]5C4)O[C@@H]3C)O[C@@H]2C)C[C@H](O)[C@@H]1O (stereo partly drawn),.,0.38µM,.,.,0.34µM
CC1CCC[C@H](O)CCCCCc2cc(O)cc(O)c2C(=O)O1 (stereo partly drawn),-,?,-,-,-
COc1cc(C2c3cc4c(cc3C(O)[C@H]3COC(=O)C23)OCO4)cc(OC)c1OC (stereo partly drawn),.,0.037µM,.,.,0.023µM
Cc1cc(Br)c(NC(=O)CN2CC=C(c3ccccc3)CC2)c(Br)c1,-,?,-,-,-
c1csc(CN2CCC3(CCNCC3)CC2)n1,.,-,.,.,-
Cc1nc2ccc(Nc3nc4cc(S(=O)(=O)N5CCOCC5)ccc4o3)cc2s1,-,18.4µM,-,-,16.4µM
Cc1[nH]c2ccccc2c1C(=O)CN1CC=C(c2ccccc2)CC1,-,?,-,-,16.4µM
Cc1cc(C)cc(-n2c(SCC(=O)NCc3ccc(F)cc3)nc3c([nH]c4ccccc43)c2=O)c1,.,16.4µM,.,.,?
COc1ccc(C(=O)N2CCN(c3nc4c(OC)cccc4s3)CC2)cc1OC,.,15µM,.,.,18µM
COc1ccc2[nH]cc(CCN)c2c1,-,-,-,-,?
CO[C@H]1[C@@H](O)C[C@H](O[C@H]2[C@@H](O)C[C@H](O[C@H]3[C@@H](O)C[C@H](O[C@H]4CC[C@@]5(C)[C@H](CC[C@@H]6[C@@H]5C[C@@H](O)[C@]5(C)[C@@H](C7=CC(=O)OC7)CC[C@]65O)C4)O[C@@H]3C)O[C@@H]2C)O[C@@H]1C,.,0.38µM,.,.,0.53µM
CC(C)OC(=O)Cc1ccccc1,-,-,-,-,-
NC(Cc1ccc(Cl)cc1)c1csc(Nc2ncccn2)n1 (stereo not drawn),5.8µM,4.11µM,?,18.4µM,3.66µM
CN(CCc1ccccc1)C(=O)c1ccc(NC(=O)Cc2cccc([N+](=O)[O-])c2)cc1,-,?,-50.8,-,?
O=C(CCCc1nc(-c2ccc(Cl)cc2)no1)NCC1CCCO1 (stereo not drawn),-,18.4µM,-,-,?
SMILES,HT1080 IDH1KD tx,TDP1 cell noCPT,IL1B secr inh,HT1080-NT tox,DT40 TDP1 CPT
CC1(O)CCC2C3CCC4=CC(=O)CCC4=C3C=CC21C (stereo not drawn),?,14.6µM,-,-,9.2µM
CCCCn1c(O)c(C=NC2CCCCC2N)c(=O)[nH]c1=O (stereo not drawn),-,-,-,-,?
CCCCOP(=O)(c1ccc(N(C)C)cc1)C(O)c1c(Cl)cccc1Cl (stereo not drawn),-,?,-,-,?
Cc1ccc2c(C)c3ccc4ccccc4c3c[n+]2c1,23µM,4.6µM,-66,-,3.7µM
CN1CCN(CCOC2c3ccccc3CSc3ccc(Cl)cc32)CC1 (stereo not drawn),?,16.4µM,-87.1,16.4µM,?
Oc1ccc(Cl)cc1,-,-,-,-,-
O=C(O)[C@H](O)[C@@H](O)C(=O)O,-,-,-,-,-
Cc1ccc(Cl)cc1N1CCN(CCN)CC1,-,?,?,-,16.4µM
CC[C@H](CO)Nc1nc(NCc2ccccc2)c2ncn(C(C)C)c2n1,.,22µM!,.,.,25µM
ClC1=C(Cl)[C@]2(Cl)[C@@H]3[C@@H]4C[C@@H]([C@H]5O[C@@H]45)[C@@H]3[C@@]1(Cl)C2(Cl)Cl,.,-,.,.,-
CCOC(=O)c1ccc(NC(=O)c2cccn(Cc3ccccc3F)c2=O)cc1,.,20.6µM,.,.,?
COCCOc1ccc(C(F)(F)F)cc1NC(=O)CN1C(=O)NC2(CCCc3ccccc32)C1=O (stereo not drawn),-,25.9µM,-,-,?
O=c1[nH]c(=S)[nH]c(O)c1C(c1ccccn1)c1c(O)[nH]c(=S)[nH]c1=O,-,-,-,-,-
CCCCCl,.,-,.,.,-
CCCCn1c(O)c(/C=C/C=Nc2ccccc2)c(=O)[nH]c1=O,-,-,-,-,-
NC(Cc1ccc(C(F)(F)F)cc1)c1csc(Nc2nncc3ccccc23)n1 (stereo not drawn),?,20.6µM,-66.5,?,13µM
CCOC(=O)C1=C[C@@H](OC(CC)CC)[C@H](NC(C)=O)[C@@H](N)C1,.,-,.,.,-
